The results in this text go back to ChEMBL document CHEMBL3433997, “St. Jude Leishmania screening dataset” (2016).

Usually inhibition stands for the relative decrease from the control value, in per cent.

What all share (type): functional
Test [1] has as its target Solute carrier family 2, facilitated glucose transporter member 1 (Homo sapiens) (UniProt P11166). Put plainly: ST_JUDE_LEISH: Cytotoxicity at 2uM final concentration against transgenic Leishmania Mexicana promastigotes LmGLUT1 that are glucose transport deficient and complemented with the human glucose transporter GLUT1. Activity is measured by DNA content using SYBR green in vitro.

In test [2] the target is Hexose transporter 1 (Plasmodium falciparum) (UniProt O97467). Put plainly: ST_JUDE_LEISH: Cytotoxicity at 2uM final concentration against transgenic Leishmania Mexicana promastigotes LmPfHT that are glucose transport deficient and complemented with the Plasmodium falciparum hexose transporter. Activity is measured by DNA content using SYBR green in vitro.
The target of test [3] is Glucose transporter (Leishmania mexicana) (UniProt O61059). Description: ST_JUDE_LEISH: Cytotoxicity at 2uM final concentration against transgenic Leishmania Mexicana promastigotes LmGT2 that are glucose transport deficient and complemented with the L. Mexicana glucose transporter 2. Activity is measured by DNA content using SYBR green in vitro.

Sequence of Solute carrier family 2, facilitated glucose transporter member 1 (Homo sapiens) (P11166 whole entry): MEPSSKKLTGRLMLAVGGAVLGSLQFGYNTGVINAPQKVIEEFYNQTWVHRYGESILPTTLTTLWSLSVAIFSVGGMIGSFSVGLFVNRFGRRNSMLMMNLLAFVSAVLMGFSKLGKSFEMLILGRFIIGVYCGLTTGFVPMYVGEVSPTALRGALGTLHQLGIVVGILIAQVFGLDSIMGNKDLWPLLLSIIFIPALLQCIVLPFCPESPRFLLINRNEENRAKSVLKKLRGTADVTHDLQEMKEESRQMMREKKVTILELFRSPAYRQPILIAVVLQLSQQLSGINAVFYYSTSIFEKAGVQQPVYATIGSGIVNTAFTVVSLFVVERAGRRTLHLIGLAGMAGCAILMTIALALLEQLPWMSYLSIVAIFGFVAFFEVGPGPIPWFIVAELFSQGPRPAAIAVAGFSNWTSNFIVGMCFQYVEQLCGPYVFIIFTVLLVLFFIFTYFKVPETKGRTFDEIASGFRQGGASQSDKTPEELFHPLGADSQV

Turning to `Oc1cccc(Nc2nc(NCc3ccco3)c3ccccc3n2)c1`, the inhibition stood at 19.6% in test [1], 12.2% in test [2] and 4.1% in test [3].

Consider `COc1ccc2nccc([C@@H](O)CN3CCC(NCc4ccc5c(c4)NC(=O)CO5)CC3)c2c1`, for which the inhibition in test [1] was 1.26%; in test [2] it was 1.94%; in test [3] it was 1.91%.

With `CS(=O)(=O)c1ccc(-c2cnc(N)c(-c3cccc(CO)c3)c2)cc1`, the inhibition is 3.95% in test [1], 3.16% in test [2] and 4.32% in test [3].

In the case of `OCCNc1nc(Nc2ccc(Cl)cc2)nc2ccccc12`, the inhibition is 6.17% in test [1], 4.56% in test [2] and 1.54% in test [3].

For `COc1ccccc1N1CCN(C(C(=O)NCc2ccc3c(c2)OCO3)c2ccc(C)cc2)CC1` (stereo not drawn), the values for the inhibition in test [1] and in test [2] were -0.94% and -0.2%, respectively.

Take `CC(Sc1nc2sccc2c(=O)n1C)C(=O)Nc1ccc2c(c1)OCO2` (stereo not drawn): the values for the inhibition in test [1], in test [2] and in test [3] were 4.94%, 5.47% and 3%, respectively.

As to `Clc1ccc(OCc2ccccc2)c(-c2nc(-c3nc4ncc(Br)cc4[nH]3)cs2)c1`, the inhibition in test [1] worked out at 4.08%; in test [2] it was 4.1%; in test [3], 1.99%.

Regarding `CCN(CC)CCOc1ccc(Nc2ncc3cc(-c4c(Cl)cccc4Cl)c(=O)n(C)c3n2)cc1`, the values for the inhibition in test [1], in test [2] and in test [3] were 75.8%, 83.3% and 17.9%, respectively.

Regarding `Cc1ccc(NC(=O)N2CCCN(CCCCCNC(=O)/C=C/c3ccc(Cl)c(Cl)c3)CC2)cc1C`, the inhibition in test [1] is -0.69%; in test [2], -1.17%.

Take `CC(C)Oc1ccc(C=CC(=O)Nc2noc3ccccc23)cc1`: the figures for the inhibition in test [1], in test [2] and in test [3] were 2.56%, 3.16% and 2.36%, respectively.

For `Oc1ccc(Nc2nc(NCc3ccccc3)c3ccccc3n2)cc1`, the results for the inhibition in test [1], in test [2] and in test [3] were 30.1%, 27.1% and 10.6%, respectively.

`c1ccc2c(CNCCCN3CCN(CCCNCc4c5ccccc5cc5ccccc45)CC3)c3ccccc3cc2c1`: the inhibition was 10.3% in test [1], 4% in test [2] and 0.34% in test [3].

With `O=C(NCCN1CCCCC1)N1CCCN(c2ncnc3cc(-c4ccccc4)sc23)CC1`, the results for the inhibition in test [1], in test [2] and in test [3] were 2.21%, 1.64% and 2.05%, respectively.

In the case of `COc1ccc(-c2nc(NC(=O)Cc3coc4cc(OC)ccc34)sc2C)cc1`, the inhibition in test [1] is -1.68%; in test [2], 0.45%; in test [3], -0.72%.

For the compound `O=C(Nc1cccc(CN2CCCN(Cc3cccc(O)c3)CC2)c1)c1cc2ccccc2s1`, the results for the inhibition in test [1] and in test [2] were -0.14% and -0.1%, respectively.

As for `O=C(Nc1ccc(Cl)cc1)Nc1cccc(-c2ccc(-c3nc4ccccc4[nH]3)cc2)c1`, the inhibition amounted to 2.09% in test [1], 1.83% in test [2] and 1.94% in test [3].

Regarding `CCCC(C)NC(=O)/C=C/c1ccccc1-c1cccc(OC)c1` (stereo not drawn), the inhibition is -0.91% in test [1] and -0.01% in test [2].

As for `OCCN1CCN(C(=S)NC2CCCCC2)CC1`, the inhibition in test [1] was -1.08%; in test [2], -1.56%; in test [3], -1.81%.

Regarding `O=C(Nc1ccc(F)cc1F)NC1CCN(CCCCCNC(=O)C2CC2c2ccc(Cl)c(Cl)c2)CC1` (stereo not drawn), the inhibition in test [1] came to 0.37%; in test [2], 2.99%; in test [3], 3.47%.

On to `CC(C)c1ccc(CN2CCC(CNC(=O)c3cc(-c4cccc(F)c4)cs3)C2)cc1` (stereo not drawn), for which the inhibition in test [1] was 0.2%; in test [2], -1.08%.

On to `CN(C)CCNCc1cccc(-c2ccc3c(Nc4ccc(Oc5ccccn5)cc4)ccnc3c2)c1`, for which the inhibition stood at 0.48% in test [1], 1.4% in test [2] and 0.21% in test [3].

Regarding `O=[N+]([O-])c1ccc(-n2nc(-c3cccnc3)n(Cc3ccco3)c2=S)c(Cl)c1`, the inhibition in test [1] was 1.31%; in test [2], -1.09%.

`CC(=NO)C1=C(O)C(c2ccccc2)N(c2ccccc2)C1=O` (stereo not drawn): the inhibition in test [1] worked out at 1.86%; in test [2], 2.06%; in test [3] it was 1.72%.

For the compound `COc1ccc(-c2cc(C(=O)Nc3ccc(CCCN(C)Cc4ccc(OC)c(OC)c4)cc3)c3ccccc3n2)cc1`, the values for the inhibition in test [1], in test [2] and in test [3] were 13.6%, 2.41% and 1.44%, respectively.

In the case of `COc1ccccc1CCNc1nc(C)cc(N[C@@H](Cc2ccccc2)C(=O)NCCCOC(C)C)n1`, the results for the inhibition in test [1], in test [2] and in test [3] were 3.06%, 3.2% and -0.1%, respectively.

With `N=c1n(CCN2CCCCC2)c2ccccc2n1CC(O)c1ccc(Cl)c(Cl)c1` (stereo not drawn), the inhibition was 1.22% in test [1], -0.46% in test [2] and 1.58% in test [3].

`Cc1cc(NC(=O)c2cccs2)ccc1OC1CCN(Cc2ccc(C#N)cc2)CC1`: the inhibition in test [1] is -0.77%; in test [2], 1.49%; in test [3] it was -0.42%.

Consider `CC(=O)c1nccc(C)c1N`, for which the inhibition in test [1] was 2.66%; in test [2], 1.53%; in test [3], 2.57%.

As to `O=C(/C=C/c1ccc(Cl)c(Cl)c1)NCCCCCN1CCC(NC(=O)Nc2cccc(C(F)(F)F)c2)CC1`, the inhibition is -1.91% in test [1] and -0.93% in test [2].

For the compound `CCCC(CNCc1cccc(OCC)c1)CNc1cc(=O)c2ccccc2[nH]1` (stereo not drawn), the inhibition in test [1] was -0.5%; in test [2] it was -0.45%.

On to `CC(=O)Nc1ccc(C#Cc2ccc(-c3c(C)[nH]c(C)c(Cl)c3=O)cc2)cc1`, for which the inhibition in test [1] is 1.3%; in test [2] it was 0.64%; in test [3], 1.24%.

As for `Cc1ccc(NC(=O)N2CCCN(CCCCCNC(=O)/C=C/c3ccc(Cl)c(Cl)c3)CC2)cc1`, the inhibition in test [1] was -1.97%; in test [2] it was -0.68%.

On to `COc1cccc2c(N/N=C/c3ccccc3[N+](=O)[O-])cc(C)nc12`, for which the inhibition in test [1] turned out to be 0.15%; in test [2], 0.03%; in test [3] it was 0.39%.

Turning to `CN1CCC(N(Cc2ccc(-c3ccc(C(F)(F)F)cc3)cc2)C(=O)Cn2cc(Cc3cnn(C)c3)c(=O)nc2SCc2cccc(F)c2F)CC1`, the values for the inhibition in test [1], in test [2] and in test [3] were 2.43%, 2.37% and 2.81%, respectively.

`Clc1ccc2c(NN=Cc3cccs3)ccnc2c1`: the inhibition in test [1] turned out to be 1.34%; in test [2], 1.3%; in test [3] it was 2.8%.

`O=C(NC1CCCCC1)C(c1cccs1)N(CCc1ccccc1)C(=O)c1ccco1` (stereo not drawn): the inhibition in test [1] worked out at 1.57%; in test [2] it was 1.89%; in test [3] it was 0.46%.

Regarding `CN1CCC(NCc2cccc(-c3ccc(S(=O)(=O)NCc4ccccc4)c(F)c3)c2)CC1`, the inhibition in test [1] is 2.09%; in test [2], 3.75%; in test [3], 4.35%.

For the compound `O=C(NCC(=O)N1CCC[C@H]1C(=O)O)[C@@H](Cc1ccccc1)NC(=O)[C@@H]1CCCN1C(=O)CCCc1ccc(O)cc1`, in test [1], the inhibition was -2.68%.
